Compounds without any hit were thinned out: in the full panel of roughly 83,000, 20% have a hit.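 Note: values are percent growth. 100 is the growth of untreated cells, values between 100 and 0 indicate rising inhibition; between -100 and 0 indicates cell death.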 The source made the active and inactive calls. The calls were made as follows: active = growth percent below 10; inactive = the rest.
System: DU-145 prostate
Experiment: NCI-60 one-dose screen, 48 h (100 = growth as untreated, 0 = no growth, -100 = all killed)
Settings: 10 µM unless noted

SMILES	growth
CCCC/C(=C\c1ccc(O)c(O)c1)C(=O)NC(Cc1ccccc1)C(=O)C(=O)NCCc1ccc(OC)cc1 (configuration not stated)	104% (inactive)
CCN(CC)c1ccc(/C=N/NC(=O)c2ccc(NS(C)(=O)=O)cc2)cc1	37.9% (inactive)
Cc1ccc(C)c(NC2=C(Cl)C(=O)c3nc(C)ccc3C2=O)c1	-76.4% (active)
O=C(CSc1nnc(-c2cccs2)n1-c1ccccc1)Nc1ccccc1F	102% (inactive)
Cc1ccc(CSC2=C(Cl)CN(c3ccc(Cl)cc3)C2=O)cc1	108% (inactive)
Cn1ncc2c(C(=O)c3ccc(F)cc3)nc(C(C)(C)C)nc21	102% (inactive)
O=C(CSc1nc2ccccc2c(=O)n1-c1ccccc1)N/N=C/c1ccc(Oc2ccc(Cl)cc2)cc1	38.4% (inactive)
Cc1cccc(N2CCN(C3=C(Cl)C(=O)c4ncccc4C3=O)CC2)c1	44.7% (inactive)
N/C(=N\C(N)=N\c1nc2ccccc2s1)c1ccc(Cl)cc1	85.4% (inactive)
N#Cc1nc(-c2ccccc2)oc1N1CCC(C2(C(F)(F)F)N=N2)CC1	103% (inactive)
CC(C)(C)c1cc(NC(=O)Nc2ccc(-c3cn4c5c(sc4n3)CCc3cn(CCCN4CCCCC4)cc3-5)cc2)no1	-96.4% (active)
Cc1csc(/N=C(N)/N=C(\N)c2cccc(Br)c2)n1	105% (inactive)
Cc1cc2nc(C(Cl)Cl)nc(-c3ccc(S(=O)(=O)N(C)C)cc3)n2n1	45.1% (inactive)
C#Cc1nc(/C=C\CCCCCCC(=O)NO)cs1	39.2% (inactive)
O=C1C(SCc2ccccc2)=C(Cl)CN1c1ccccc1	102% (inactive)
CN1c2ccccc2Sc2cc(/C=N/Nc3ccnc4cc(Cl)ccc34)ccc21	103% (inactive)
NS(=O)(=O)c1ccc(CCn2c(-c3ccc(C(=O)O)cc3)nc(-c3ccccc3)c2-c2ccccc2)cc1	102% (inactive)
CCCc1cc2cc(-n3nc(CC)c4c3CC(C)(C)CC4=O)cc(NC3CCC(O)CC3)c2c(=O)[nH]1 (configuration not stated)	40.2% (inactive)
O=S(=O)(NCCCNc1nccc(-c2[nH]c(-c3ccccc3)nc2-c2ccc(F)c(O)c2)n1)c1cccc(F)c1	100% (inactive)

SMILES	growth
CCCCCCNC(=O)Oc1ccc(/C(=C(/C)c2ccc(OC)cc2)c2ccc(OCCN3CCCCCC3)cc2)cc1	47.8% (inactive)
CCOC(=O)Nc1ccc2c(ccn2C(=O)c2cccc(F)c2)c1	29.5% (inactive)
O=C(CCCCCCNC(=O)C(O)(O)C(F)(F)F)Nc1ccc(Cl)cc1	17.6% (inactive)
CCS(=O)(=O)Nc1ccc(C(=O)CC2(O)C(=O)Nc3ccccc32)cc1 (configuration not stated)	109% (inactive)
COc1cccc(N2CCN(C3=C(Cl)C(=O)c4ncccc4C3=O)CC2)c1	59.2% (inactive)
Nn1c(=O)n(-c2cccc(C(F)(F)F)c2)c(=O)c2cc(-c3ccc(F)cc3F)ccc21	24.4% (inactive)
CC(=O)N1N=C(c2cc3ccccc3oc2=O)CC1c1cn(-c2ccccc2)nc1-c1ccc(C)cc1 (configuration not stated)	103% (inactive)
NS(=O)(=O)c1cccc(Nc2nc(SCC(=O)c3ccc(Cl)cc3)nc3c2CCC3)c1	97.6% (inactive)
O=C(CCCCCCNC(=O)c1csc(Br)n1)NO	26.7% (inactive)
Cc1[nH]c(C(=O)Nc2ccccc2OCc2cccc(C(=O)NCCN)c2)cc1Cl	36.5% (inactive)
O=C(/C=C/Nc1ccc(S(=O)(=O)Nc2ncccn2)cc1)c1ccc(N=Cc2c(O)[nH]c3ccccc23)cc1	116% (inactive)
Nc1cc(C(=O)N/N=C\c2ccc(OC(F)F)c(OC3CCCC3)c2)nn1CC(O)c1ccccc1 (configuration not stated)	105% (inactive)
Cc1ccc(C(=O)Nc2ccc(CNCCN3CCOCC3)c(C(F)(F)F)c2)cc1C#Cc1cnc2cccnn12	33.5% (inactive)
COc1cc2c3c(cc4c5c(ccc4c3c1OC)OCO5)N(CCN(C)C)C2=O	0.415% (active)
Cc1ccc2c(n1)C(=O)C(Cl)=C(Nc1cccc(C)c1C)C2=O	-11% (active)
CN(C)CC(=O)Nc1nc(-c2cccc(NS(=O)(=O)c3cccc4c(N(C)C)cccc34)c2)cs1	103% (inactive)
COc1ccc(NC2=C(Br)C(=O)C(C)=C(C)C2=O)cc1OC	109% (inactive)
COc1cccc2c1[C@H](OC)[C@]13O[C@@]1(C2=O)[C@H](O)[C@H](C)[C@@](O)(C(=O)[C@@H]1O[C@H]1C)[C@@H]3O	-20.6% (active)

From PubChem BioAssay (NCI)
